Screening results: PubChem, National Center for Advancing Translational Sciences (NCATS)
Only some compounds are listed: those with a hit (about 3.8% of all), similar ones and a draw of the others.
HepG2 tox-1: kills HepG2 cells in TGF-b inhibitor counter-screen. HepG2 CAGA-GFP viability, ATP luminescence, 18 h. Potency, µM (highest dose often 46.1 µM), for inactives: at the highest dose activity change, negative = cytotoxicity, hits mostly cytotoxic. 410,000 tested, 0.76% active
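HepG2 CAGA-GFP cells (1000/well, DMEM with 1% FBS) received compound, then TGF-beta at 500 pg/mL final, and were incubated 18 hours at 37 degrees C. Viability was read by CellTiter-Glo luminescence. Media-only wells were set as complete cell-killing and DMSO as no toxicity.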
HT1080 IDH1KD tx: HT-1080 IDH1 knockdown cell toxicity (counter line). 360,000 tested, 2% active. Potency, µM (top dose mostly 46.1 µM), for the others: top-dose activity, negative = toxicity, hits mostly cytotoxic. HT-1080 IDH1 knockdown viability, ATP luminescence, 48 h;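 note: 0% = DMSO wells and -100% = cell-free medium wells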
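Viability of IDH1-knockdown HT-1080 fibrosarcoma cells was assessed by CellTiter-Glo after 48 h at 37 °C with titrated compound; concentration-effect curves were classified by fit quality and response size.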
TGFb SMAD3 inh: blocks TGF-b signaling; AID 588855; 410,000 tested, 1.2% active; HepG2 CAGA-GFP TGF-b/SMAD3 reporter, GFP fluorescence, 18 h; TGF-beta stimulated, 500 pg/mL final; Potency, µM (top dose mostly 46.1 µM), without a hit: at the top dose activity, negative = inhibition, most hits filed as inhibitors; note: % is set by controls: 0 for no effect and ±100 for the full control effect; nearly all actives have a fitted effect of over 65% in size
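HEPG2 CAGA-GFP cells (1000/well, DMEM with 1% FBS) were pre-incubated 2 h at 37 degrees C, given compound by pin tool, then stimulated with TGF-beta at 500 pg/mL final for 18 h before per-cell GFP fluorescence imaging.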
ATXN2 expr inh: reduces ATXN2 reporter expression in HEK-293 cells; HEK-293 ATXN2-luciferase reporter, luminescence, 24 h; Potency, µM (series often up to 57 µM), inactives show at the top dose activity change, negative = inhibition, hits mostly inhibitors; 360,000 tested, 0.72% active; AID 1745845; note: % is set by controls: 0 for no effect and ±100 for the full control effect; nearly all actives have a fitted effect of over 55% in size
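qHTS (up to 57 uM final) was run with 24 h compound exposure of reporter cells at 37 °C. Each well was multiplexed: SteadyGlo luminescence measured ATXN2-luciferase expression after a fluorogenic Gly-Phe-AFC viability readout (25 uM final).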
ATXN viability: reduces viability in counter-screen for ATXN expression inhibitors. S2 cells (HEK-293 line with an ATXN2-luciferase reporter) viability, CellTiter-Fluor protease fluorescence, 24 h. Potency, µM (top dose mostly 56.7 µM), actives largely listed as cytotoxic. 400,000 tested, 0.49% active. AID 651635; note: nearly all actives have a fitted effect of over 40% in size
HT1080-NT tox: kills 2HG-producing HT-1080-NT fibrosarcoma cells; Potency, µM (doses to about 46.1 µM), inactives show top-dose activity, negative = less viability, most hits filed as cytotoxic; AID 686970; HT-1080-NT fibrosarcoma viability, CellTiter-Glo ATP luminescence, 48 h; 360,000 tested, 1.6% active;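 note: NT is the 2HG producing partner of a matched IDH1 knockdown line; 0% = DMSO-treated cells and -100% = media-only wells without cells; nearly all actives have a fitted effect of over 55% in size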
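A 48-hour cytotoxicity screen used HT-1080-NT cells plated 2 hours before compound delivery. ATP-based CellTiter-Glo luminescence measured viability, normalized to DMSO and no-cell controls.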
TGFb CAGA inh: confirmation of TGF-b signaling inhibitors in HepG2 reporter cells; 1,600 tested, 63% active; AID 720534; Potency, µM (series often up to 46.1 µM), inactives show top-dose activity, negative = inhibition, most hits filed as inhibitors; HepG2 CAGA-GFP TGF-b reporter, GFP fluorescence, 18 h; cells stimulated with TGF-beta, 500 pg/mL; shares compounds with TGFb SMAD3 inh; note: % is set by controls: 0 for no effect and ±100 for the full control effect; nearly all actives have a fitted effect of over 65% in size
HepG2 tox-2: HepG2 cytotoxicity, TGF-b inhibitor counterscreen. shares compounds with TGFb SMAD3 inh. HepG2 CAGA-GFP viability, ATP luminescence, 18 h; cells stimulated with TGF-beta, 500 pg/mL. Potency, µM (top dose mostly 46.1 µM), inactives show at the highest dose activity, negative = cytotoxicity, most hits filed as inhibitors. 1,600 tested, 27% active. AID 720535; note: % is set by controls: 0 for no effect and ±100 for the full control effect; nearly all actives have a fitted effect of over 70% in size
CCL64 TGFb inh: TGF-b inhibition, CCL64 orthogonal assay. AID 720536. shares compounds with TGFb SMAD3 inh. CCL64 CAGA-GFP reporter, TGF-b stimulated, GFP fluorescence, 18 h. Potency, µM (titrated, usually from 46.1 µM), for the others: at the highest dose activity, negative = inhibition, usual class: inhibitors. 1,600 tested, 41% active; note: nearly all actives have a fitted effect of over 65% in size
COP TGFb inh: validation of TGF-b inhibitors in HepG2 COP promoter reporter | shares compounds with TGFb SMAD3 inh | HepG2 COP-GFP TGF-b reporter, GFP fluorescence, 18 h; cells stimulated by added recombinant TGF-beta | Potency, µM (top dose mostly 46.1 µM), without a hit: at the highest dose activity, negative = inhibition, usual class: inhibitors | 1,600 tested, 3% active; note: nearly all actives have a fitted effect of over 70% in size
Starred values were filed as active, the others as inactive; i = inactive; ? = inconclusive; · = not tested or not shown. Calls come from the whole dose curve; as a rule, active = well fitted curve in the direction sought with a large enough effect; inconclusive = small, poorly fitted or top-dose-only effect, or another doubt; inactive = no such curve, though single readings can be large; an effect the other way counts as inactive or inconclusive. Potency is the fitted concentration of half-maximal effect.

SMILES	HepG2 tox-1	HT1080 IDH1KD tx	TGFb SMAD3 inh	ATXN2 expr inh	ATXN viability	HT1080-NT tox	TGFb CAGA inh	HepG2 tox-2	CCL64 TGFb inh	COP TGFb inh
O=C(NCc1ccncc1)c1ccc2nc(Cc3ccccc3F)oc2c1	2%	-22%	?	-4%	i	-16%	?	-14%	16%	-18%
Cc1ccc(NC(=O)c2ccc(-n3c(C)nnc3C)cc2)cc1F	-4%	·	0%	7%	i	·	·	·	·	·
CC(=O)Nc1ccc2[nH]c3ccccc3c2c1	0%	-4%	13%	9%	i	0%	·	·	·	·
COc1ccc(C(O)c2ncc(-c3cccc(C(F)(F)F)c3)[nH]2)cc1F (configuration not stated)	-39%	-24%	5%	-29%	i	-11%	·	·	·	·
COc1cc(-c2c(OC)cccc2OC)cc2c1OCCN(C(=O)CCC(=O)c1ccc(F)cc1)C2	·	·	·	·	i	·	·	·	·	·
COc1ccc(C)cc1NC(=O)c1ccccc1NS(=O)(=O)c1ccc(Cl)s1	-53%	16µM*	5µM*	·	i	?	12µM*	?	6.5µM*	45%
CC(C)C[C@@H](CN1CCC[C@@H]1CN1C(=S)NC[C@@H]1Cc1ccc(O)cc1)N1C[C@H](Cc2ccc(O)cc2)N(CC2CCCCC2)C1=S	-89%	?	7.1µM*	?	25µM*	23µM*	16µM*	?	5.8µM*	?
CC[C@H](C)[C@@H]1OC(=O)[C@@H](C)[C@@H](CC)NC(=O)[C@H](C)N(C)C(=O)C(C)(C)C(=O)C(C)NC(=O)[C@H](Cc2ccccc2)N(C)C(=O)[C@H](C(C)C)N(C)C(=O)CNC(=O)[C@H](CC(C)C)N(C)C(=O)CNC1=O (some centres not stated)	5%	0.92µM*	3.5µM*	-37%	?	1.3µM*	7.3µM*	?	5.8µM*	42%
Cc1nc2ccc(S(=O)(=O)NCC(=O)Nc3cccc(F)c3)cc2s1	-2%	4%	?	·	i	3%	-8%	6%	-9%	-1%
Cc1cc(C)cc(Oc2coc3cc(OC(=O)c4cccs4)ccc3c2=O)c1	-29%	-5%	?	1%	i	0%	?	-9%	-2%	-10%
CCc1nc(N)nc(N)c1-c1ccc(N(C)Cc2ccccc2)c([N+](=O)[O-])c1	-38%	0.65µM*	0.71µM*	19µM*	?	?	?	0.29µM*	29µM*	82%
OC1(c2ccc(Cl)cc2)CCN(Cc2cn[nH]c2-c2ccc(F)cc2)CC1	-32%	?	4µM*	-29%	i	21µM*	?	?	26µM*	70%
O=C(OCc1ccccc1)N(CCCCN(CCCNCc1ccccc1)C(=O)OCc1ccccc1)CCCNCc1ccccc1	5.6µM*	?	5µM*	?	?	?	13µM*	8.2µM*	?	?
Cc1nc(NC(=S)NC(=O)c2ccccc2)sc1C	-15%	5%	-30%	25%	i	-2%	·	·	·	·
Cc1ccc(NC(=O)CN2CC(C)SC2=NC2CCCCC2)cc1 (configuration not stated)	-33%	-30%	?	-18%	?	?	?	-12%	8%	17%
O=C(/C=C/c1ccc(Cl)cc1)c1ccc([N+](=O)[O-])o1	-57%	13µM*	3.5µM*	?	11µM*	?	2.9µM*	7.3µM*	2.1µM*	6%
O=C(c1cccc(F)c1)N1CCC(N2CCCCCC2)CC1	-9%	-1%	-3%	-4%	i	1%	·	·	·	·
CC(C)NC(=O)N(C)C[C@H]1Oc2ccc(NS(=O)(=O)c3ccc(Cl)cc3)cc2CC(=O)N([C@@H](C)CO)C[C@@H]1C	-22%	5%	?	-2%	i	11%	-9%	3%	2%	3%
COc1ccc(NCc2nnc(SCC(=O)Nc3nc(-c4ccccc4)cs3)n2-c2ccccc2)cc1	-5%	-12%	-13%	-31%	?	-9%	·	·	·	·
OCc1ccccc1O[C@@H]1O[C@H](CO)[C@H](O)[C@H](O)[C@H]1O	·	·	·	-1%	·	·	·	·	·	·
Cc1ccc(/C=N/Nc2nncc(-c3ccccc3)n2)o1	16%	-20%	5%	37%	i	-23%	·	·	·	·
Cc1ccc(CSc2nnc(-c3ccc(NC(=O)CCc4ccccc4)cc3)n2C)cc1	3%	·	3%	·	·	·	·	·	·	·
CC(CNC(=O)CCCn1c(=O)c2cccn2c2ccccc21)c1ccccc1 (configuration not stated)	-26%	·	?	·	·	·	·	·	·	·
COc1ccc(OC)c(NC(=O)C(C)n2c(=O)c(-c3ccccc3NC(C)=O)nc3ccccc32)c1 (configuration not stated)	-17%	·	15%	·	·	·	·	·	·	·
CCCCCN=C(N)NN=Cc1c[nH]c2ccc(OC)cc12	·	·	·	-18%	·	·	·	·	·	·
O=C1NCCN1CCNc1nc(NCc2ccccc2)nc2ccsc12	-47%	12%	7.9µM*	-3%	?	27%	15µM*	?	?	50%
Cc1nc(SC2CC(=O)N(c3cc(Cl)cc(Cl)c3)C2=O)nc2c1CCCC2 (configuration not stated)	-7%	-23%	?	-3%	i	-19%	·	·	·	·
